# Laboratory results reported in PubChem BioAssay (EPA / NIEHS).
# Inconclusive results are not listed. The source made the active and inactive calls. Rule for the calls, unless noted: active = hit-call score of the fitted dose curve at least 0.9, where 1 is the maximum; inconclusive = response in the unintended direction; inactive = score below 0.9.
# How the values were obtained:
# THRB (gene 7068) [1] = biological target: THRB (gene 7068) (UniProt P10828); assay: TOX21_TRB_BLA_Agonist_Followup_ratio: Tox21 Thyroid Hormone Receptor beta Agonism Beta-lactamase (BLA) Follow-Up Assay, Ratio (AID 2283954)
# Outline: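 Human TRβ LBD–GAL4 DBD fusion in GeneBLAzer UAS-bla HEK293T cells; 11 concentrations in triplicate, 18 h at 37°C/5% CO2, T3 as agonist control. CCF4-AM substrate 2 h at room temperature; 460:530 nm ratio fitted for gain of signal versus DMSO.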
# THRB (gene 7068) [2] = biological target: THRB (gene 7068) (UniProt P10828); assay: TOX21_TRB_COA_Agonist_Followup_ratio: Tox21 Thyroid Hormone Receptor beta Agonism through Coactivator Recruitment Follow-Up Assay, Ratio (AID 2283963; active = hit-call score of the fitted dose curve at least 0.9, where 1 is the maximum; inactive = score below 0.9)
# Outline: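 First, the GST-fused TRβ ligand-binding domain (5.0 nM) was incubated with test compound in 0.10% BSA. Next, fluorescein-tagged SRC-2 peptide (200 nM) and terbium anti-GST antibody (2 nM) were added. Finally, TR-FRET emission ratios were normalized against DMSO and T3 controls.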
# [3] = biological target: Retinoic acid receptor RXR-alpha (Homo sapiens) (UniProt P19793); assay: TOX21_TR_RXR_BLA_Agonist_Followup_ratio: Tox21 Thyroid Hormone Receptor beta Retinoid X Receptor alpha (RXRa) Agonism Beta-lactamase (BLA) Follow-Up Assay, Ratio (AID 2283968)
# Outline: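 RXRa-UAS-bla HEK293T cells (GAL4 beta-lactamase reporter) were treated with compounds at 11 concentrations in triplicate for 16 h at 37C/5% CO2, then loaded with CCF4-AM substrate for 2 h at room temperature; activity is the 460:530 nm ratio versus DMSO baseline.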
# [4] = TOX21_TR_RXR_BLA_Agonist_Followup_viability: Viability Assessment in the Tox21 Thyroid Hormone Receptor beta Retinoid X Receptor alpha (RXRa) Agonism Beta-lactamase (BLA) Follow-Up Assay (AID 2283970)
# Outline: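 RXRa-UAS-bla HEK293T cells seeded at 2,500/well in phenol red-free DMEM with 2% charcoal-stripped FBS, exposed to compound 16h at 37C/5% CO2 in qHTS. Viability read by CellTiter-Glo ATP luminescence; bidirectional fitting against DMSO baseline, signal loss indicating cytotoxicity.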
# THRB (gene 7068) [5] = biological target: THRB (gene 7068) (UniProt P10828); assay: TOX21_TRB_BLA_Antagonist_Followup_ratio: Tox21 Thyroid Hormone Receptor beta Antagonism Beta-lactamase (BLA) Follow-Up Assay, Ratio (AID 2283958)
# Outline: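 GAL4-DBD/human TRβ-LBD fusion in GeneBLAzer UAS-bla HEK293T cells, 3,000 cells/well in phenol red-free DMEM with 2% charcoal-stripped FBS; compounds at 11 concentrations in triplicate, 18 h at 37C. CCF4-AM substrate 2 h, 460:530 nm ratio relative to DMSO.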
# [6] = TOX21_TRB_BLA_Antagonist_Followup_viability: Viability Assessment in the Tox21 Thyroid Hormone Receptor beta Antagonism Beta-lactamase (BLA) Follow-Up Assay (AID 2283961)
# Outline: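 ATP-based CellTiter-Glo luminescence (30 min, room temperature) run in the same wells as the TRβ-bla readout. Cells: GeneBLAzer HEK293T expressing GAL4-TRβ LBD, exposed 18 h at 37C to compounds at 11 concentrations in triplicate, stripped-serum medium.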
# THRB (gene 7068) [7] = biological target: THRB (gene 7068) (UniProt P10828); assay: TOX21_TRB_COA_Antagonist_Followup_ratio: Tox21 Thyroid Hormone Receptor beta Antagonism through Coactivator Recruitment Follow-Up Assay, Ratio (AID 2283967)
# From the text: TOX21_TRb_COA_Antagonist_Followup is a secondary assay for specificity for the TOX21_TR_GH3_LUC_Agonist assay. The LanthaScreen TR-FRET TR coactivator assay kits were used to determine TR activity in a cell-free functional assay. A time-resolved fluorescence resonance energy transfer (TR-FRET) signal was indicative of coactivator (SRC-2) recruitment.TOX21_TRB_COA_Antagonist_Followup_ratio is assay component calculated in the TOX21_TRB_COA_Antagonist_Followup assay. The TR-FRET ratio of acceptor emission (ch2) to donor emission (ch1) is indicative of the resonance energy transfer to the fluorescein tag on the coactivator peptide following recruitment to the receptor.Data from the assay component TOX21_TRB_COA_Antagonist_Followup_ratio was analyzed into 1 assay endpoint. This assay endpoint, TOX21_TRB_COA_Antagonist_Followup_ratio, was analyzed in the positive analysis fitting direction relative to DMSO as the negative control and baseline of activity. […] Furthermore, this assay endpoint can be referred to as a primary readout, because this assay has produced multiple assay endpoints and this ratio serves a reporter gene function to understand target activity. […]
# Cell Media Required: Growth (90% DMEM/F-12, 10% Fetal Bovine Calf Serum, 100U/ml Penicillin, 100 ug/ml Streptomycin), Assay (10ng/mL sodium selenite, 10 ug/mL humanapo-transferrin, 10 uM ethanolamine, 10 ug/mL insulin, 500 ug/mL bovine serum albumin (BSA))Assay Protocol: 4 uL mixture of the receptor LBDs expressed as glutathione S-transferase (GST) fusion proteins (2.5 nM for TRa and 5.0 nM for TRb) and BSA (0.10%; Sigma-Aldrich) were incubated with 23 nL of control or test compound. A time-resolved fluorescence resonance energy transfer(TR-FRET) signal was indicative of coactivator recruitment using a 2 uL mixture of fluoresce in-labeled SRC-2 peptide (200 nM) and terbium-labeled anti-GST antibody (2nM), which transferred resonance energy to the fluorescein tag on the coactivator peptide following recruitment to the receptor. […]
# [8] = biological target: Retinoic acid receptor RXR-alpha (Homo sapiens) (UniProt P19793); assay: TOX21_TR_RXR_BLA_Antagonist_Followup_ratio: Tox21 Thyroid Hormone Receptor beta Retinoid X Receptor alpha (RXRa) Antagonism Beta-lactamase (BLA) Follow-Up Assay, Ratio (AID 2283972)
# Outline: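 After 5 h attachment at 37C, HEK293T RXRa-bla cells (2,500/well, 2% charcoal-stripped FBS, no phenol red) received compounds at 11 concentrations in triplicate for 16 h. Beta-lactamase read as 460:530 nm ratio after 2 h RT substrate loading.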
# [9] = CCTE_Harrill_HTTr_Viability_DMEM_6hr: (Pilot) CCTE's 6-hour Cell Viability Assessment for the High-Throughput Transcriptomics (HTTr) Platform, in MCF-7 cells cultured in DMEM + 10% fetal bovine serum, Harrill Lab (AID 2283973; active = hit-call score of the fitted dose curve at least 0.9, where 1 is the maximum; inactive = score below 0.9)
# Outline: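 MCF-7 cells in DMEM + 10% FBS, eight-point dilution series, 6 h exposure. Membrane integrity by propidium iodide exclusion with high-content imaging; bidirectional fit versus DMSO.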
# [10] = CCTE_Harrill_HTTr_Viability_DMEM_12hr: (Pilot) CCTE's 12-hour Cell Viability Assessment for the High-Throughput Transcriptomics (HTTr) Platform, in MCF-7 cells cultured in DMEM + 10% fetal bovine serum, Harrill Lab (AID 2283974; active = hit-call score of the fitted dose curve at least 0.9, where 1 is the maximum; inactive = score below 0.9)
# From the text: This is a cell-based assay that evaluates cell viability using high content imaging to evaluate membrane integrity using propidium iodide dye exclusion in a 384 well format.One of seven assay components measured from the CCTE_Harrill_HTTr_Viability assay. This was part of a pilot experiment. This is a cell-based assay that evaluates cell viability in MCF-7 cells cultured in DMEM + 10% fetal bovine serum. High content imaging is used to evaluate membrane integrity using propidium iodide dye exclusion. Measurements are taken at 12 hours after chemical dosing in 384-well format.The assay component endpoint CCTE_Harrill_HTTr_Viability_DMEM_12hr was analyzed with bidirectional fitting relation to DMSO as the negative control and baseline of activity. Using a type of viability reporter to understand changes in cytotoxicity, gain-of-signal activity can be used to evaluate membrane integrity using propidium iodide dye exclusion. To generalize the intended target to other relatable targets, this assay endpoint is annotated to cell cycle, where the subfamily is cytotoxicity.
# Chemicals were tested in MCF7 cells in an eight point dilution series with a twelve hour exposure duration.
# THRB (gene 7068), sequence (P10828 whole entry, looked up, the tested form may be a part): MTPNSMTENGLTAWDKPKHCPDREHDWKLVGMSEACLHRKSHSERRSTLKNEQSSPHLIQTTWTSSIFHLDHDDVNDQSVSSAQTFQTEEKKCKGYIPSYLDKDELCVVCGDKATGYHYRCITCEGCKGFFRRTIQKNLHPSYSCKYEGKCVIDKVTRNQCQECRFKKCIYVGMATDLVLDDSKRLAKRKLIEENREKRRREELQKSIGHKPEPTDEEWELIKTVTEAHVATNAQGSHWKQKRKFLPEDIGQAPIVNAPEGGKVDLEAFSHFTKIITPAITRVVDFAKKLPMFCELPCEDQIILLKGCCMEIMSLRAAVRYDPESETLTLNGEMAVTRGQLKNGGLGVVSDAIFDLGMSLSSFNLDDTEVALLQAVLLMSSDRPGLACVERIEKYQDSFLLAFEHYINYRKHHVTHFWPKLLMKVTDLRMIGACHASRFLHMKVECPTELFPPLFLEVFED
# Retinoic acid receptor RXR-alpha (Homo sapiens), sequence (P19793 whole entry, looked up, the tested form may be a part): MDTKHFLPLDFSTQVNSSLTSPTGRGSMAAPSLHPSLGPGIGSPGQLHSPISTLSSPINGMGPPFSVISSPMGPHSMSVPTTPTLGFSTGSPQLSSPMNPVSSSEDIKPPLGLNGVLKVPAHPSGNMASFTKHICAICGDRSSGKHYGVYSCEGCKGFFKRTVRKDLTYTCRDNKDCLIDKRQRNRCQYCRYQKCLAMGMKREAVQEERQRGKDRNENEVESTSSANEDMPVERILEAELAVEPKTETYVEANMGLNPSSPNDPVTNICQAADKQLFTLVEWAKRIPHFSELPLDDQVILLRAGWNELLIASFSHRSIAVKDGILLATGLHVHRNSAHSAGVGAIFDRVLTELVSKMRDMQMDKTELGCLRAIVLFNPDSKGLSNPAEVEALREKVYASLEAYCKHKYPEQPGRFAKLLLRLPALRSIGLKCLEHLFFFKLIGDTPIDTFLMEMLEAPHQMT
structure (smiles),measurement,setting,value
O=c1[nH]cnc2c1ncn2[C@H]1CC[C@@H](CO)O1,AC50,THRB (gene 7068) [1],9.78 µM (active)
same,outcome,THRB (gene 7068) [2],inactive
same,outcome,[3],inactive
same,outcome,[4],inactive
COc1cc2c(c(OC)c1OC)-c1ccc(OC)c(=O)cc1[C@@H](NC(C)=O)CC2,AC50,THRB (gene 7068) [5],0.0894 µM (active)
same,outcome,[6],inactive
same,outcome,THRB (gene 7068) [7],inactive
same,outcome,[8],inactive
Nc1ccn([C@@H]2O[C@H](CO)[C@@H](O)[C@@H]2O)c(=O)n1,outcome,[6],inactive
same,outcome,THRB (gene 7068) [7],inactive
Cc1nccn1-c1ccc(Sc2cccc(C3(C(N)=O)CCOCC3)c2)cc1,AC50,THRB (gene 7068) [5],21.5 µM (active)
same,outcome,[6],inactive
same,outcome,THRB (gene 7068) [7],inactive
same,outcome,[8],inactive
CC(C)C(=O)Nc1ccc([N+](=O)[O-])c(C(F)(F)F)c1,outcome,[9],inactive
same,outcome,[10],inactive
Cn1c(=O)c2[nH]cnc2n(C)c1=O,outcome,THRB (gene 7068) [1],inactive
same,outcome,THRB (gene 7068) [2],inactive
same,outcome,[3],inactive
same,outcome,[4],inactive
